Screens: PubChem BioAssay, National Center for Advancing Translational Sciences (NCATS)
GALK inhibitor = GALK (human) enzyme inhibition | 44,000 tested, under 10 active | recombinant GALK, Kinase-Glo ATP luminescence, 1 h | Potency, µM (series often up to 57.5 µM), without a hit: at the highest dose activity, negative = inhibition, usual class: inhibitors;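 also: plate controls were full GALK reaction for no effect and reaction lacking GALK for full effect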
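Reactions with and without enzyme served as controls. GALK at 5 nM phosphorylates 100 uM galactose using 35 uM ATP (HEPES pH 8.0, Mg2+) for 1 h at RT, with luminescence read 10 min after adding Kinase-Glo Plus.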
GALC G270D act = galactocerebrosidase G270D activity enhancement, cell-based | 145M-Twi-hGALC-G270D cells (Twitcher mouse brain line with human GALC G270D), HMU-beta-Gal fluorescence, 48 h | P54803 | 0.1% of 45,000 active | Potency, µM (doses to about 57.5 µM), usual class: activators; also: potency is read from the fitted curve at half-maximal effect; 0% is about no effect; nearly all actives have a fitted effect of over 65% in size
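Mutant human GALC (G270D), stably expressed in a Twitcher mouse brain cell line lacking endogenous GALC, is measured in live-treated cells via 6-hexadecanoylamino-4-methylumbelliferyl-β-galactoside hydrolysis (0.1 mM final, pH 5.2) with fluorescent detection.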
B2AR arrestin ag = ADRB2 beta-arrestin recruitment; 44,000 tested, under 10 active; HTLA Tango cells, beta-arrestin recruitment, luciferase luminescence, 18 h; Potency, µM (highest dose often 46.1 µM), usual class: activators;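 also: potency is read from the fitted curve at half-maximal effect; 0% = DMSO and full agonism = EC100 isoproterenol or metaproterenol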
Target sequence (P07550 whole entry, looked up): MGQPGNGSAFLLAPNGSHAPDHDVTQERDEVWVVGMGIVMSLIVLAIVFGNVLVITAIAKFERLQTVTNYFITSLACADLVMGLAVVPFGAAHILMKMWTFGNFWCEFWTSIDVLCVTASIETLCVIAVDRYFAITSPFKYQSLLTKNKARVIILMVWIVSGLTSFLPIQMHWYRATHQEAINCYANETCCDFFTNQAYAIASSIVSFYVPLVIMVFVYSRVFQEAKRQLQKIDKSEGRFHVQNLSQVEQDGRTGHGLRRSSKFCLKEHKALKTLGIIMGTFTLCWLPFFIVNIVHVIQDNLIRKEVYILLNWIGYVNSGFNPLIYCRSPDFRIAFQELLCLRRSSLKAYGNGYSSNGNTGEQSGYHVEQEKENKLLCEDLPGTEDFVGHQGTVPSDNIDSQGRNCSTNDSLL
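Tango cells (recombinant beta2-AR, beta-arrestin, tTA-driven luciferase), 1500/well in DMEM 1% FBS, treated 18 h at 37 °C with compounds up to 46 µM; luciferin mix added, luminescence read after 15 min; %activity curves fitted and curve-classed.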
DRV1 agonist = agonists of human resolvin D1 receptor DRV1 (GPR32) | CHO-K1 GPR32 beta-arrestin PathHunter luminescence, 90 min; zero percent set by DMSO-only wells | activation, % at 76.9 µM | 2.5% of 48,000 active | AID 1346428;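 active = activation of at least 60% and not above a set upper limit, about 1 call in 100 departs from these limits; inconclusive = activation of 40% to 60%, or above that upper limit; inactive = activation under 40%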; also: 0% is about no effect
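Agonism was scored as beta-arrestin recruitment to ProLink-fused GPR32 in stably transfected CHO-K1 cells, giving a chemiluminescent beta-Gal signal; compounds were incubated 90 min at 37 °C.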
NTMT1 inh = blocks human N-terminal methyltransferase 1 activity; Q9BV86; NTMT1 MTase-Glo SAH luminescence, purified enzyme; Potency, µM (doses to about 114 µM), for the others: top-dose activity change, negative = inhibition, hits mostly inhibitors; 2.5% of 59,000 active;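 also: potency is read from the fitted curve at half-maximal effect; plate controls were DMSO vehicle for no effect and no enzyme for full effect; nearly all actives have a fitted effect of over 65% in size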
Target sequence (Q9BV86 whole entry, looked up): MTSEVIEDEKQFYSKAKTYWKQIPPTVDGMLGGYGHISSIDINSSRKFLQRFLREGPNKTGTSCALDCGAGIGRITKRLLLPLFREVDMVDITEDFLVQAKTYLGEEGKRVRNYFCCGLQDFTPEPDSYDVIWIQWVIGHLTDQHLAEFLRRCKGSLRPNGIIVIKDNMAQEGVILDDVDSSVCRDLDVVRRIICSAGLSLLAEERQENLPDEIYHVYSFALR
* marks the source's active call; other numbers are inactive results; ! = not active in a repeat; [ ] = remark or other dose. An excerpt weighted towards active compounds, which were near 3.6% of everything screened. Unless noted, calls follow the shape of the dose curve; as a rule, active = well fitted curve in the direction sought with a large enough effect; inconclusive = small, poorly fitted or top-dose-only effect, or another doubt; inactive = no such curve, though single readings can be large; an effect the other way counts as inactive or inconclusive.

What do the screens show for `Cc1ccc(OCCn2c(CCNC(=O)c3ccc(C(F)(F)F)cc3)nc3ccccc32)cc1`?
NTMT1 inh: -8%

How did CC1CCC2(C)CCC3(C)C(=CCC4C5(C)CCC(O)C(C)(C(=O)O)C5CCC43C)C2C1C (stereo not given) do in these assays?
NTMT1 inh: 7%[29.8 µM]

How did Cc1ccc2nc(NS(=O)(=O)c3ccc(Cl)cc3)c(Nc3ccc(C(=O)O)cc3)nc2c1 do in these assays?
GALK inhibitor: 0%; GALC G270D act: inactive; B2AR arrestin ag: inactive; DRV1 agonist: 83*; NTMT1 inh: -2%

Results for CC1=C(C(=O)Nc2ccccc2Cl)C(c2cccc(O)c2)n2ncnc2N1 (stereo not given) ?
GALK inhibitor: 4%; GALC G270D act: inactive; B2AR arrestin ag: inactive; DRV1 agonist: -5; NTMT1 inh: 1%

How did CN(C)CCOc1ccc(-c2nc(-c3ccc4c(c3)CC/C4=N/O)c(-c3ccncc3)[nH]2)cc1 do in these assays?
NTMT1 inh: 25µM*

What do the screens show for `COc1cc(-c2nc3cccc(C)n3c2Nc2ccc3c(c2)OCCO3)ccc1O`?
GALK inhibitor: 0%; GALC G270D act: inactive; B2AR arrestin ag: inactive; DRV1 agonist: 61*; NTMT1 inh: 0%

How did COc1cccc(C2c3c(ncn(-c4ccccc4C#N)c3=N)Oc3ccc4ccccc4c32)c1 (stereo not given) do in these assays?
NTMT1 inh: 79µM*

What do the screens show for `CCN1CCN(Cc2ccc(-c3cc4c(NC(C)c5ccccc5)ncnc4[nH]3)cc2)CC1` (stereo not given)?
NTMT1 inh: 14µM*

What do the screens show for `Cc1cc(C)n2ncc(C(=O)Nc3ccc(S(C)(=O)=O)cc3)c2n1`?
NTMT1 inh: 0%[57.5 µM]

How did Cc1ccc(NC(=O)COc2ccc(-c3nn(C)c(=O)c4ccccc34)cc2)cc1 do in these assays?
GALK inhibitor: 0%; GALC G270D act: inactive; B2AR arrestin ag: inactive; DRV1 agonist: 26; NTMT1 inh: -14%

How did Cc1ccc(NC(=O)CN2C(=O)N/C(=C\c3cccn3-c3ccc(C(=O)NOCc4ccccc4)cc3)C2=O)cc1 do in these assays?
NTMT1 inh: 17%

How did CCOc1ccccc1NC(=O)Cn1ccn(Cc2ccc(C)cc2)c(=O)c1=O do in these assays?
GALK inhibitor: 0%; GALC G270D act: inactive; B2AR arrestin ag: inactive; DRV1 agonist: -9; NTMT1 inh: 89µM*

How did O=C(/C=C/c1ccc(O)cc1)OCC1OC(O)C(OC2OC(CO)C(O)C(O)C2O)C(O)C1O (stereo not given) do in these assays?
NTMT1 inh: -5%[29.8 µM]

What do the screens show for `COc1cc(OC)cc(-c2nc3nc(C)c(CCC(=O)Nc4ccc(F)cc4F)c(C)n3n2)c1`?
GALK inhibitor: 0%; GALC G270D act: inconclusive; B2AR arrestin ag: inactive; DRV1 agonist: 0; NTMT1 inh: 89µM*

How did Cc1nc2ccccc2c(=O)n1-c1ccc(NC(=O)c2ccccc2[N+](=O)[O-])cc1 do in these assays?
GALK inhibitor: 2%; GALC G270D act: inactive; B2AR arrestin ag: inactive; DRV1 agonist: 68*; NTMT1 inh: 14%

How did Cc1ccc(NC(=O)N(Cc2cn(C)c3ccccc23)C2CCCCC2)cc1C do in these assays?
GALK inhibitor: 0%; GALC G270D act: inactive; B2AR arrestin ag: inactive; DRV1 agonist: -7; NTMT1 inh: -8%

How did COc1ccccc1C1N=C(Nc2nc3ccccc3o2)NC2=C1C(=O)CCC2 (stereo not given) do in these assays?
NTMT1 inh: 5%[57.5 µM]

How did COc1ccc(OC)c(NC(=O)Cn2ccn(-c3ccc(F)cc3)c(=O)c2=O)c1 do in these assays?
GALK inhibitor: 0%; GALC G270D act: inactive; B2AR arrestin ag: inactive; DRV1 agonist: -8; NTMT1 inh: 89µM*

Results for Cc1cc2ccccc2n1CCNC(=O)c1cccc(Cl)c1 ?
GALK inhibitor: 1%; GALC G270D act: inactive; B2AR arrestin ag: inactive; DRV1 agonist: 116*; NTMT1 inh: 0%

What do the screens show for `Cc1noc2ncnc(N3CCN(c4cccc(C(F)(F)F)c4)CC3)c12`?
GALK inhibitor: 2%; GALC G270D act: inactive; B2AR arrestin ag: inconclusive; DRV1 agonist: 9; NTMT1 inh: 8%

What do the screens show for `O=C(NCCCN1CCC2(CC1)OCc1ccccc12)[C@H]1CCCN1Cc1ccccc1`?
NTMT1 inh: 1%[57.5 µM]

How did CCN1CCN(Cc2ccc(-c3cc4c(N[C@H](C)c5ccccc5)ncnc4[nH]3)cc2)CC1 do in these assays?
NTMT1 inh: 22µM*

How did N#Cc1cnc(NS(=O)(=O)c2ccc(NC(=O)Cc3ccc(Cl)c(Cl)c3)cc2)s1 do in these assays?
NTMT1 inh: 79µM*

Results for CCCn1c(=O)sc2cc(NC(=O)COc3ccc(Cl)cc3)ccc21 ?
GALK inhibitor: -6%; GALC G270D act: inactive; B2AR arrestin ag: inactive; DRV1 agonist: 49; NTMT1 inh: -2%

What do the screens show for `Cc1cc(C)cc(NC(=O)C(=O)NCCc2sc(-c3cccc(F)c3)nc2C)c1`?
GALK inhibitor: 3%; GALC G270D act: inactive; B2AR arrestin ag: inactive; DRV1 agonist: 3; NTMT1 inh: -5%

Results for Cc1cc(C)c(S(=O)(=O)N(CCc2cccc(Br)c2)Cc2ccc(-c3cccc(S(C)(=O)=O)c3)cc2)c(C)c1 ?
NTMT1 inh: 9%

Results for COc1ccc(-c2cc(C(C)=O)c(C)n2CCC(=O)Nc2cc(Cl)ccc2C)cc1 ?
GALK inhibitor: 1%; GALC G270D act: inactive; B2AR arrestin ag: inactive; DRV1 agonist: -21; NTMT1 inh: 89µM*

How did CC(=O)Nc1ccc(S(=O)(=O)NCC2CCC(C(=O)NCc3ccccc3)CC2)cc1 (stereo not given) do in these assays?
GALK inhibitor: -1%; GALC G270D act: inactive; B2AR arrestin ag: inactive; DRV1 agonist: 99*; NTMT1 inh: 11%

What do the screens show for `Nc1nccc2c1ncn2[C@@H]1C=C(CO)[C@@H](O)[C@H]1O`?
NTMT1 inh: -97%

Results for Cc1nc2cccnc2n1C1CCN(S(C)(=O)=O)CC1 ?
GALK inhibitor: -1%; B2AR arrestin ag: inactive; DRV1 agonist: 16

Results for CSc1ccc(Cn2nnc(C(=O)Nc3ccc(C)cc3Cl)c2N)cc1 ?
GALK inhibitor: 1%; GALC G270D act: inactive; B2AR arrestin ag: inactive; DRV1 agonist: 99*; NTMT1 inh: -2%
